“And” between values parts separate entries of the source, which are not always exact repeats. Identical values can stand only once. Inconclusive results are not listed. The source made the active and inactive calls. Calls come from the whole dose curve; as a rule, active = well fitted cell-killing curve with a large enough effect; inconclusive = small, poorly fitted or top-dose-only effect; inactive = no such curve, though single readings can be large or run the other way.
Potency is the fitted concentration of half-maximal effect.

A short description of the first test: qHTS of pediatric cancer cell lines to identify multiple opportunities for drug repurposing: Primary screen for SK-N-SH cells (AID 1347098).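 For activity change, negative = cytotoxic: DMSO served as neutral control and bortezomib at 2.3 µM as positive control; % is set by controls: 0 for no effect and ±100 for the full control effect.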 Note: nearly all actives have a fitted effect of over 65% in size. The note with it: SK-N-SH viability, CellTiter-Glo luminescence, 48 h; series mostly up to 57 µM; activity change, negative = cytotoxic: at the top concentration. In short, it runs like this: (§1)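 Cells (500-1,000/well) rested 5 h, then received compounds for 48 h; metabolically active cells were measured by CellTiter-Glo luminescence. Final concentrations spanned up to 46 µM (MIPE, 11-point) or 0.59 nM-46 µM (NPC, 8-point) in primary screens, 11-point in follow-ups.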
On the technique in general: qHTS replaces the single test concentration by a dilution series.
As for `CCCOc1ccc2nc(NC(=O)OC)[nH]c2c1`, the “activity change, negative = cytotoxic” value is -19.4% (inactive).
With `CCc1nc(N)nc(N)c1-c1ccc(Cl)cc1`, the Potency result was “inactive”.
As to `Cc1ncc([N+](=O)[O-])n1CC(C)O` (stereo unspecified), the “activity change, negative = cytotoxic” value was 3.82% (inactive).
Same read-out and setting: the figure for `O=c1oc2cc(O)ccc2s1` is 27% (inactive).
Still for that read-out and setting: the figure for `CCOC(=O)C1=C[C@@H](OC(CC)CC)[C@H](NC(C)=O)[C@@H](N)C1` is 26.4% (inactive); for `Cc1cccc(-c2[nH]ncc2-c2ccc3ncccc3n2)n1` it is 2.24% (inactive); for `Cc1nccn1CC1CCc2c(c3ccccc3n2C)C1=O` (stereo unspecified) it is -10.9% (inactive).
Still for that read-out and setting: the figure for `Cc1cc(O)c2c(c1)C(=O)c1cc(O)cc(O)c1C2=O` is -2.34% (inactive).
Consider `Nc1nc(N)c(N=O)c(OCC2CCCCC2)n1`, for which the Potency was 24.1 µM (active).
Regarding `CCC(C)(Oc1ccc(C2(c3ccc(OC(C)(CC)C(=O)O)cc3)CCCCC2)cc1)C(=O)O` (stereo unspecified), the “activity change, negative = cytotoxic” value is 27.2% (inactive).
The same measure, in the same setting: with `Cc1nc(-c2ccc(OCC(C)C)c(C#N)c2)sc1C(=O)O` the figure was -4.84% (inactive); with `Cn1c(NCCN(CCO)CCCc2ccc([N+](=O)[O-])cc2)cc(=O)n(C)c1=O`, -4.63% (inactive).
In the case of `C=C(c1ccc(C(=O)O)cc1)c1cc2c(cc1C)C(C)(C)CCC2(C)C`, the Potency entry is “inactive”.
For the molecule `Cc1c(OCC(F)(F)F)ccnc1CS(=O)c1nc2ccccc2[nH]1` (stereo unspecified), the Potency entry was “inactive”.
`S=c1nc[nH]c2nc[nH]c12`: the “activity change, negative = cytotoxic” value is -28% (inactive).
On the same count and under the same terms, the figure for `CN(C)[C@@H](CCOc1cccc2ccccc12)c1ccccc1` is -4.23% (inactive).
On to `O=C1c2c(O)cc(O)cc2OC(c2ccc(O)c(O)c2)C1O` (stereo unspecified), for which the Potency is 30.4 µM (active).
Still for that read-out and setting: with `O=C(NC(Cc1cc(=O)[nH]c2ccccc12)C(=O)O)c1ccc(Cl)cc1` (stereo unspecified) the entry was “inactive”.
As for `COC1=C(OC)C(=O)C(CCCCCCCCCCO)=C(C)C1=O`, the “activity change, negative = cytotoxic” value was 7.13% (inactive).
`O=Nc1c(-c2c(O)[nH]c3cc(Br)ccc23)[nH]c2ccccc12`: the Potency is 17.1 µM (active).
Still for that read-out and setting: the figure for `COc1cc2c(N3CCN(C(=O)Nc4ccc(OC(C)C)cc4)CC3)ncnc2cc1OCCCN1CCCCC1` is 27.1 µM (active) and 17.2 µM (active).
In the case of `CCOC(=O)C(C)Oc1cccc2c(=O)n(CC(=O)Nc3ccc4c(c3)OCCO4)ccc12` (stereo unspecified), the “activity change, negative = cytotoxic” value is 19.5% (inactive).
For `CNC[C@H](O)c1ccc(O)c(O)c1`, the Potency result is “inactive”.
With `O=C(O)c1cccc(-c2noc(-c3ccccc3F)n2)c1`, the “activity change, negative = cytotoxic” value is -6.6% (inactive).
On the same count and under the same terms, the figure for `Cc1cccc(CN2CCN(C(c3ccccc3)c3ccc(Cl)cc3)CC2)c1` (stereo unspecified) is -1.82% (inactive); for `COc1cc2c(cc1OC)C1CC(=O)C(CC(C)C)CN1CC2` (stereo unspecified) it is 4.44% (inactive); for `COc1c(O)cc2c(c1O)[C@@H]1O[C@H](CO)[C@@H](O)[C@H](O)[C@H]1OC2=O` it is 22.2% (inactive).
On to `c1ccc2[nH]c(-c3cscn3)nc2c1`, for which the Potency entry is “inactive”.
For `O=C(NCCO[N+](=O)[O-])c1cccnc1`, the “activity change, negative = cytotoxic” value is -4.41% (inactive).

A short description of the next test: qHTS of pediatric cancer cell lines to identify multiple opportunities for drug repurposing: Primary screen for NB1643 cells (AID 1347099).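 For activity change, negative = cytotoxic: plate controls were DMSO neutral control for no effect and bortezomib positive control for full effect.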 Note: nearly all actives have a fitted effect of over 50% in size. To be noted: NB1643 neuroblastoma viability, CellTiter-Glo luminescence, 48 h; series mostly up to 46 µM; activity change, negative = cytotoxic: at the top concentration. An outline of the steps: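 500-1,000 cells/well; 5 h pre-incubation 37 °C/5% CO2; compound pinned; 48 h; CellTiter-Glo, 15 min RT; luminescence. MIPE 11-pt from 0.78 nM, NPC 8-pt from 0.59 nM final. Bortezomib 2.3 µM final as positive control.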
With `CCc1nc(N)nc(N)c1-c1ccc(Cl)cc1`, the “activity change, negative = cytotoxic” value is 0% (inactive).
Take `Cc1ncc([N+](=O)[O-])n1CC(C)O` (stereo unspecified): the Potency entry was “inactive”.
Turning to `CCOC(=O)C1=C[C@@H](OC(CC)CC)[C@H](NC(C)=O)[C@@H](N)C1`, the “activity change, negative = cytotoxic” value is 0.115% (inactive).
As for `Cc1cccc(-c2[nH]ncc2-c2ccc3ncccc3n2)n1`, the “activity change, negative = cytotoxic” value is -19.6% (inactive).
Take `N=C(N=C(N)N)N1CCOCC1`: the Potency entry is “inactive”.
The same measure, in the same setting: the figure for `Nc1nc(N)c(N=O)c(OCC2CCCCC2)n1` is 18.7 µM (active).
With `CCC(C)(Oc1ccc(C2(c3ccc(OC(C)(CC)C(=O)O)cc3)CCCCC2)cc1)C(=O)O` (stereo unspecified), the “activity change, negative = cytotoxic” value is 8.78% (inactive).
For `Cc1nc(-c2ccc(OCC(C)C)c(C#N)c2)sc1C(=O)O`, the Potency result was “inactive”.
With `C=C(c1ccc(C(=O)O)cc1)c1cc2c(cc1C)C(C)(C)CCC2(C)C`, the “activity change, negative = cytotoxic” value is 5.69% (inactive).
On to `Cc1c(OCC(F)(F)F)ccnc1CS(=O)c1nc2ccccc2[nH]1` (stereo unspecified), for which the “activity change, negative = cytotoxic” value is 14.8% (inactive).
Still for that read-out and setting: with `CN(C)[C@@H](CCOc1cccc2ccccc12)c1ccccc1` the figure was 6.95% (inactive); with `Cc1ccc(Nc2nccc(N(C)c3ccc4c(C)n(C)nc4c3)n2)cc1S(N)(=O)=O`, -12.8% (inactive); with `C[C@H](Cn1cnc2c(N)ncnc21)OCP(=O)(O)O`, 17.8% (inactive).
`COC1=C(OC)C(=O)C(CCCCCCCCCCO)=C(C)C1=O`: the “activity change, negative = cytotoxic” value is -7.15% (inactive).
Regarding `O=Nc1c(-c2c(O)[nH]c3cc(Br)ccc23)[nH]c2ccccc12`, the Potency is 9.35 µM (active).
The same measure, in the same setting: with `O=C(O)CCNC(=O)c1ccc(N=Nc2ccc(O)c(C(=O)O)c2)cc1` the entry was “inactive”.
With `COc1cc2c(cc1OC)C1CC(=O)C(CC(C)C)CN1CC2` (stereo unspecified), the “activity change, negative = cytotoxic” value was 17.4% (inactive).
For the molecule `Nc1nc(Cl)nc2c1ncn2[C@H]1C[C@H](O)[C@@H](CO)O1`, the Potency was 1.05 µM (active).
In the case of `COc1c(O)cc2c(c1O)[C@@H]1O[C@H](CO)[C@@H](O)[C@H](O)[C@H]1OC2=O`, the “activity change, negative = cytotoxic” value is -0.78% (inactive).
Consider `c1ccc2[nH]c(-c3cscn3)nc2c1`, for which the Potency result was “inactive”.

Another test in a line: qHTS of pediatric cancer cell lines to identify multiple opportunities for drug repurposing: Primary screen for LAN-5 cells (AID 1347100).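 For activity change, negative = cytotoxic: plate controls were DMSO neutral control for no effect and bortezomib positive control for full effect.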 To be noted: LAN-5 neuroblastoma viability, CellTiter-Glo luminescence, 48 h; series mostly up to 46 µM; activity change, negative = cytotoxic: at the top concentration. In short, it runs like this: as §1
As to `Cc1ncc([N+](=O)[O-])n1CC(C)O` (stereo unspecified), the Potency entry is “inactive”.
For the molecule `O=c1oc2cc(O)ccc2s1`, the “activity change, negative = cytotoxic” value was -20.1% (inactive).
`CCOC(=O)C1=C[C@@H](OC(CC)CC)[C@H](NC(C)=O)[C@@H](N)C1`: the “activity change, negative = cytotoxic” value is 1.75% (inactive).
`CN(C)C(=O)[C@H](O)[C@H](Cc1ccccc1)NC(=O)c1cc2cc(Cl)ccc2[nH]1`: the “activity change, negative = cytotoxic” value is 1.54% (inactive).
With `Cc1cccc(-c2[nH]ncc2-c2ccc3ncccc3n2)n1`, the “activity change, negative = cytotoxic” value is 7.72% (inactive).
Consider `Cc1nccn1CC1CCc2c(c3ccccc3n2C)C1=O` (stereo unspecified), for which the Potency entry is “inactive”.
Take `Cc1cc(O)c2c(c1)C(=O)c1cc(O)cc(O)c1C2=O`: the “activity change, negative = cytotoxic” value is 3.02% (inactive).
Consider `N=C(N=C(N)N)N1CCOCC1`, for which the Potency result is “inactive”.
`CCC(C)(Oc1ccc(C2(c3ccc(OC(C)(CC)C(=O)O)cc3)CCCCC2)cc1)C(=O)O` (stereo unspecified): the “activity change, negative = cytotoxic” value is 12.7% (inactive).
Turning to `Cc1nc(-c2ccc(OCC(C)C)c(C#N)c2)sc1C(=O)O`, the Potency entry is “inactive”.
Turning to `C=C(c1ccc(C(=O)O)cc1)c1cc2c(cc1C)C(C)(C)CCC2(C)C`, the “activity change, negative = cytotoxic” value was -10.6% (inactive).
For the molecule `Cc1c(OCC(F)(F)F)ccnc1CS(=O)c1nc2ccccc2[nH]1` (stereo unspecified), the Potency result was “inactive”.
`S=c1nc[nH]c2nc[nH]c12`: the Potency was 1.5 µM (active) and 2.96 µM (active).
Take `CN(C)[C@@H](CCOc1cccc2ccccc12)c1ccccc1`: the “activity change, negative = cytotoxic” value is -8.67% (inactive).
On to `Cc1ccc(Nc2nccc(N(C)c3ccc4c(C)n(C)nc4c3)n2)cc1S(N)(=O)=O`, for which the Potency was 18.7 µM (active).
`C[C@H](Cn1cnc2c(N)ncnc21)OCP(=O)(O)O`: the “activity change, negative = cytotoxic” value was 14.6% (inactive).
As to `O=C(NC(Cc1cc(=O)[nH]c2ccccc12)C(=O)O)c1ccc(Cl)cc1` (stereo unspecified), the Potency result was “inactive”.
Take `Cc1cccc(C#Cc2ccccc2)n1`: the “activity change, negative = cytotoxic” value is -10.8% (inactive).
As for `O=Nc1c(-c2c(O)[nH]c3cc(Br)ccc23)[nH]c2ccccc12`, the Potency is 18.7 µM (active).
Same read-out and setting: the figure for `COc1cc2c(N3CCN(C(=O)Nc4ccc(OC(C)C)cc4)CC3)ncnc2cc1OCCCN1CCCCC1` is 18.7 µM (active).
`CCOC(=O)C(C)Oc1cccc2c(=O)n(CC(=O)Nc3ccc4c(c3)OCCO4)ccc12` (stereo unspecified): the “activity change, negative = cytotoxic” value was -0.527% (inactive).
Turning to `CC[C@]1(O)C[C@H]2CN(CCc3c([nH]c4ccccc34)[C@@](C(=O)OC)(c3cc4c(cc3OC)N(C=O)[C@H]3[C@@](O)(C(=O)OC)[C@H](OC(C)=O)[C@]5(CC)C=CCN6CC[C@]43[C@@H]65)C2)C1`, the Potency was 8.3 nM (active) and 59.6 nM (active).
Same read-out and setting: with `CNC[C@H](O)c1ccc(O)c(O)c1` the entry was “inactive”.
For `O=C(CS(=O)Cc1ccco1)NCC=CCOc1cc(CN2CCCCC2)ccn1` (stereo unspecified), the “activity change, negative = cytotoxic” value was 4.71% (inactive).
As to `O=C(O)c1cccc(-c2noc(-c3ccccc3F)n2)c1`, the Potency entry was “inactive”.
On to `Cc1cccc(CN2CCN(C(c3ccccc3)c3ccc(Cl)cc3)CC2)c1` (stereo unspecified), for which the “activity change, negative = cytotoxic” value was -22.3% (inactive).
Turning to `O=C(O)CCNC(=O)c1ccc(N=Nc2ccc(O)c(C(=O)O)c2)cc1`, the Potency entry is “inactive”.
For `COc1cc2c(cc1OC)C1CC(=O)C(CC(C)C)CN1CC2` (stereo unspecified), the “activity change, negative = cytotoxic” value is 15.8% (inactive).
Turning to `Nc1nc(Cl)nc2c1ncn2[C@H]1C[C@H](O)[C@@H](CO)O1`, the Potency was 0.418 µM (active).
On to `COc1c(O)cc2c(c1O)[C@@H]1O[C@H](CO)[C@@H](O)[C@H](O)[C@H]1OC2=O`, for which the “activity change, negative = cytotoxic” value was -1.66% (inactive).
With `c1ccc2[nH]c(-c3cscn3)nc2c1`, the Potency entry is “inactive”.
Turning to `O=C(NCCO[N+](=O)[O-])c1cccnc1`, the Potency result was “inactive”.
